The sample as a whole holds a higher share of hits than the screen did.
STK33 kin inh: human STK33 kinase inhibition; Q9BYT3; hit rate 0.44% among 27,000; inhibition, % at 12.5 µM; ADP-Glo luminescence, MBP substrate; in the data active means inhibition above about 20%; inconclusive means no clear call, values can overlap the other calls
Target sequence (Q9BYT3 whole entry, looked up): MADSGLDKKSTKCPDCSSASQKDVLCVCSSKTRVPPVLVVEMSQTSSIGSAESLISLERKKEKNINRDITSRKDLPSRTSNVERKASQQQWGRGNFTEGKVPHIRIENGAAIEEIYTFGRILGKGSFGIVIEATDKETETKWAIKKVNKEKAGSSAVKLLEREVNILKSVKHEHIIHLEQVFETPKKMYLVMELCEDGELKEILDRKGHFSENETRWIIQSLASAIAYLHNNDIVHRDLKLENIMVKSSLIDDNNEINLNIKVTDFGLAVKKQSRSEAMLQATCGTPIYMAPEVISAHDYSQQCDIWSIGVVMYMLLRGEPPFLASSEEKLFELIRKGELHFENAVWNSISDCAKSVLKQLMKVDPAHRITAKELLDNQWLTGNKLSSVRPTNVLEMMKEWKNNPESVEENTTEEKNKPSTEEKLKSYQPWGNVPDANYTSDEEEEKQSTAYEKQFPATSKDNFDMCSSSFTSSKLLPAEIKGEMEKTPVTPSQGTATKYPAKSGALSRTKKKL
NOMO-1 viab: STK33 inhibitor candidate reducing NOMO-1 cell viability; hit rate 7.5% among 37,000; NOMO-1 AML viability, CellTiter-Glo luminescence, 72 h; inhibition, % (test concentration not listed); AID 2330; in the data active means inhibition above about 80%; inconclusive means no clear call, values can overlap the other calls
PD-1 reverse act: activators reversing PD-1 mediated T-cell inhibition; primary human CD4 T cells, PD-L1 beads, CellTiter-Glo 96 h; activation, % (test concentration not listed); 29,000 tested, under 10 active; AID 2316; call rule not given here;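 further: 0% = median vehicle wells and 100% = positive control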
The depositor's hits bear a star; ? = inconclusive; / = not tested or not shown.

SMILES	STK33 kin inh	NOMO-1 viab	PD-1 reverse act
C[C@@H]1CCCCO[C@H](CN(C)Cc2ccc(C(F)(F)F)cc2)[C@@H](C)CN([C@H](C)CO)C(=O)c2cc(NS(=O)(=O)c3ccc(Cl)cc3)ccc2O1	2	82*	/
CC1(C)C2CC(=O)O[C@@]3(C)C4=CC(=O)O[C@@H](c5ccoc5)[C@]4(C)CCC3[C@@]2(C)C=C[C@H]1O (stereo not given in full)	1	34	/
C[C@@H]1CCCCO[C@@H](CN(C)Cc2ccc(C(=O)Nc3ccccc3N)cc2)[C@@H](C)CN([C@H](C)CO)C(=O)c2cc(NS(C)(=O)=O)ccc2O1	/	?	1
C[C@H](CO)N1C[C@H](C)[C@@H](CN(C)Cc2ccc(-c3ccccc3)cc2)Oc2ccc(NS(=O)(=O)c3ccc(F)cc3)cc2C1=O	/	22	-1
Cc1ccc(C(=O)CCNc2ccc3c(c2)oc2ccccc23)o1	2	-2	-10
COc1ccc(S(=O)(=O)Nc2ccc3c(c2)C(=O)N([C@@H](C)CO)C[C@@H](C)[C@H](CN(C)Cc2ccc(C(F)(F)F)cc2)O3)cc1	3	113*	1
Cc1ccc(S(=O)(=O)N(C)C[C@@H]2Oc3ccc(NC(=O)Nc4ccc(F)cc4)cc3CC(=O)N([C@@H](C)CO)C[C@@H]2C)cc1	2	104*	-2
C[C@@H]1CN([C@H](C)CO)C(=O)Cc2cc(NC(=O)Nc3cccc4ccccc34)ccc2O[C@H]1CN(C)Cc1ccc(Cl)c(Cl)c1	/	21	1
Cc1noc(C)c1S(=O)(=O)Nc1ccc2c(c1)C(=O)N([C@H](C)CO)C[C@H](C)[C@@H](CN(C)Cc1ccccc1)O2	/	19	-1
C[C@@H]1CN([C@@H](C)CO)C(=O)Cc2cc(NC(=O)Nc3ccc(C(F)(F)F)cc3)ccc2O[C@@H]1CN(C)Cc1ccc(C(F)(F)F)cc1	0	124*	/
C[C@H]1CN([C@@H](C)CO)C(=O)c2cccc(NC(=O)Nc3ccc(C(F)(F)F)cc3)c2O[C@H]1CN(C)Cc1ccccc1	/	41	/
CC1CC(C)CN(C(=O)C2c3ccccc3Oc3ccccc32)C1 (stereo not given)	/	66	0
COc1c(Cl)cc(C(=O)Nc2sc3c(c2C(=O)NCc2ccco2)CCC3)cc1Cl	-3	13	-4
Cc1cccc(C)c1OCC(=O)Nc1cccc(NC(=O)c2ccco2)c1	6	24	1
COc1ccc2nc(Sc3c([N+](=O)[O-])nc(C)n3Cc3ccccc3)[nH]c2c1	0	102*	-14
Cc1cccc2c1N(C)C(=O)C2(O)CC(=O)c1ccco1 (stereo not given)	-4	84*	-1
Cc1nn(C(C)(C)C)c(OC(=O)c2cccc(Br)c2)c1S(=O)(=O)c1ccccc1	0	119*	-2
C[C@@H]1CN([C@@H](C)CO)C(=O)Cc2cc(NC(=O)C3CCCCC3)ccc2O[C@@H]1CN(C)Cc1ccc(Oc2ccccc2)cc1	/	95*	/
Clc1ccc(-c2cnc3n2CCC3)cc1Cl	/	112*	0
Cc1noc(C)c1S(=O)(=O)Nc1cccc2c1O[C@@H](CN(C)C(=O)Nc1cccc3ccccc13)[C@@H](C)CN([C@H](C)CO)C2=O	/	13	0
COc1ccc(-c2coc3cc(O)ccc3c2=O)c(OC)c1O	1	9	/
COc1ccc(CN(C)C[C@H]2Oc3ccc(NC(=O)Nc4ccc(F)cc4)cc3C(=O)N([C@@H](C)CO)C[C@H]2C)cc1	/	16	0
C=C1C(=O)O[C@H]2[C@H]1[C@H](O)CC(=C)[C@@H]1CC(=O)C(C)[C@H]21 (stereo not given in full)	0	118*	-7
C[C@@H]1CN([C@@H](C)CO)C(=O)c2cccc(NC(=O)c3ccc(-c4nccs4)cc3)c2O[C@@H]1CN(C)Cc1ccc(C(=O)Nc2ccccc2N)cc1	/	141*	-5
C[C@@H]1CN([C@@H](C)CO)C(=O)c2cc(NC(=O)CCCCCC(=O)Nc3ccccc3N)ccc2O[C@H]1CN(C)Cc1ccc2c(c1)OCO2	/	18	0
SMILES	STK33 kin inh	NOMO-1 viab	PD-1 reverse act
C[C@H](CO)N1C[C@H](C)[C@@H](CN(C)Cc2ccc(C(=O)Nc3ccccc3N)cc2)Oc2c(NS(C)(=O)=O)cccc2C1=O	/	30	-1
CC1OC(OC2C(C(=O)O)OC(O[C@H]3CC[C@@]4(C)C(CC[C@]5(C)C4CC=C4C6CC(C)(C)CC[C@]6(C(=O)OC6OC(CO)C(O)C(O)C6O)CC[C@]45C)C3(C)C)C(O)C2O)C(OC2OCC(O)C(O)C2O)C(O)C1O (stereo not given in full)	-1	1	2
C[C@@H]1CN([C@H](C)CO)C(=O)c2cc(NS(=O)(=O)c3ccccc3)ccc2O[C@@H]1CN(C)Cc1ccc(Cl)c(Cl)c1	/	66	-1
C[C@H](CO)N1C[C@H](C)[C@@H](CN(C)Cc2ccc(-c3ccccc3)cc2)Oc2c(NC(=O)c3ccc(-c4nccs4)cc3)cccc2C1=O	/	87*	-4
C[C@@H]1CN([C@H](C)CO)C(=O)c2cccc(NC(=O)Nc3ccc(C(F)(F)F)cc3)c2O[C@H]1CN(C)CC1CC1	/	84*	/
CCOc1ccc2nc(Nc3nc(C)cc(=O)[nH]3)nc(C)c2c1	0	18	-4
Oc1c(C(Nc2ccccn2)c2cccc(OC3CCCC3)c2)ccc2cccnc12 (stereo not given)	4	114*	-12
COc1ccc(S(=O)(=O)N(C)C[C@@H]2Oc3ccc(NC(=O)Nc4ccc(F)cc4)cc3CC(=O)N([C@H](C)CO)C[C@@H]2C)cc1	2	33	/
C[C@@H]1CN([C@@H](C)CO)C(=O)c2cc(NC(=O)Nc3ccc(F)cc3)ccc2O[C@@H]1CN(C)S(=O)(=O)c1cccs1	1	14	0
C[C@@H]1CN([C@H](C)CO)C(=O)c2cccc(NC(=O)CCCCCC(=O)Nc3ccccc3N)c2O[C@@H]1CN(C)Cc1ccncc1	/	17	3
CCN(CC)CCOc1ccc(/C(=C(/Cl)c2ccccc2)c2ccccc2)cc1	-1	69	/
C[C@H](CO)N1C[C@H](C)[C@@H](CN(C)Cc2ccc(C(=O)Nc3ccccc3N)cc2)Oc2ccc(NS(=O)(=O)c3ccc(Cl)cc3)cc2C1=O	/	39	2
O=C(CS(=O)c1ccccc1[N+](=O)[O-])Oc1ccc(Cl)cc1Cl (stereo not given)	3	69	-4
Cc1noc(C)c1S(=O)(=O)Nc1ccc2c(c1)C(=O)N([C@@H](C)CO)C[C@H](C)[C@H](CN(C)C)O2	0	-11	2
C[C@H]1CN([C@@H](C)CO)C(=O)c2cc(NC(=O)Nc3ccc(F)cc3)ccc2O[C@H]1CN(C)Cc1ccc2c(c1)OCO2	0	92*	-1
O=C(ON1C(=O)c2ccccc2C1=O)C1CCCCC1	/	126*	-3
C[C@H](CO)N1C[C@H](C)[C@@H](CN(C)C(=O)Nc2cccc3ccccc23)Oc2c(NS(C)(=O)=O)cccc2C1=O	/	5	0
Cc1ccc(S(=O)(=O)N(C)C[C@@H]2Oc3ccc(NC(=O)C4CC4)cc3CC(=O)N([C@@H](C)CO)C[C@@H]2C)cc1	-1	84*	0
C[C@@H]1CN([C@@H](C)CO)C(=O)c2cccc(NC(=O)C3CCOCC3)c2O[C@H]1CN(C)S(=O)(=O)c1cccs1	/	-4	/
C[C@H]1CN([C@@H](C)CO)C(=O)c2cc(NC(=O)Nc3ccc4c(c3)OCO4)ccc2O[C@H]1CN(C)Cc1ccc(C(=O)O)cc1	-3	-17	5
O=C(Nc1ccccc1)C1CCCCC1	/	6	0
C[C@@H]1CN([C@@H](C)CO)C(=O)c2cc(NC(=O)Nc3ccc(C(F)(F)F)cc3)ccc2O[C@@H]1CN(C)Cc1ccc(C(F)(F)F)cc1	2	118*	-7
Cc1noc(C)c1NC(=O)Nc1cccc2c1O[C@@H](CN(C)C(=O)Nc1cccc3ccccc13)[C@H](C)CN([C@@H](C)CO)C2=O	/	-4	0

Screens (PubChem BioAssay)
